Measurements from PubChem BioAssay (EPA / NIEHS).
Records with an inconclusive call do not appear. Activity calls are given as the source filed them. How the source made its calls, unless noted: active means hit-call score of the fitted dose curve at least 0.9, where 1 is the maximum; inactive means score below 0.9.

Tests used:
[1] = molecular target: Retinoic acid receptor alpha (Homo sapiens) (UniProt P10276); experiment: ATG_DR5_RAR_CIS: Attagene CIS-FACTORIAL HepG2 Assay for human Retinoic Acid Receptor Alpha (RARE), DR5 submotif (AID 2282934); details: HepG2 Attagene cis-factorial RARE DR5 reporter, mRNA; actives raise or lower the signal
How it was run: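 HepG2 cells transiently transfected with multiplexed reporter units under cis (DR5 RARE) promoters, so endogenous transcription factor activity is measured. After 24 h compound exposure, reporter mRNA is quantified by RT-PCR with fluorescent labelling and capillary electrophoresis; bidirectional fitting versus DMSO.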

[2] = molecular target: Hepatocyte nuclear factor 3-beta (Homo sapiens) (UniProt Q9Y261); experiment: ATG_FoxA2_CIS: Attagene CIS-FACTORIAL HepG2 Assay for human Forkhead box A2 (FOXA2) (AID 2282942); details: HepG2 cis-reporter transcription factor activity, 24 h; actives raise or lower the signal
How it was run: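 Endogenous transcription factor activity is captured via cis-element-driven reporter transcripts in transfected HepG2. Total RNA taken at 24 h post-dosing; labelled RT-PCR products resolved by capillary electrophoresis. Gain or loss fitted versus DMSO.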

[3] = ATG_GLI_CIS: Attagene CIS-FACTORIAL HepG2 Assay for human Zinc Finger Protein GLI1 (AID 2282945); details: HepG2, Attagene cis-factorial reporter mRNA, GLI element; actives raise or lower the signal
How it was run: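 HepG2 cells transiently transfected with cis-promoter multiplexed reporter units report endogenous transcription factor activity. After 24 h chemical exposure, reporter mRNA was quantified by RT-PCR, 6-FAM labelling, HpaI digestion and capillary electrophoresis, with bidirectional fitting against DMSO.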

[4] = ATG_GRE_CIS: Attagene CIS-FACTORIAL HepG2 Assay for human Glucocorticoid Response Elements (GRE) (AID 2282947); details: HepG2 GRE cis-reporter, Attagene multiplex mRNA; actives raise or lower the signal
How it was run: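 Cells (HepG2) bearing transfected cis-promoter reporter transcription units were treated with chemical for 24 hours. Reporter mRNA was measured via RT-PCR with capillary electrophoresis, and activity was fitted in both directions relative to DMSO.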

[5] = ATG_M_32_CIS: Attagene CIS-FACTORIAL HepG2 Assay for M32 Transcription Factor (Internal Marker) (AID 2282949); details: HepG2 Attagene cis-factorial M32 reporter, mRNA; actives raise or lower the signal;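 further: background control marker of the multiplexed CIS panel rather than a real target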
How it was run: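 HepG2 transfectants (cis-regulated reporter transcription units) dosed 24 h. Reporter mRNA by RT-PCR plus CE, analysed as gain or loss relative to DMSO.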

[6] = ATG_MRE_CIS: Attagene CIS-FACTORIAL HepG2 Assay for human Metal Responsive Element (MRE) (AID 2282954); details: HepG2 MRE cis-reporter transcription, Attagene multiplex; actives raise or lower the signal
How it was run: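 Cells were transfected with cis-promoter reporter transcription units, then dosed for 24 h. RNA was reverse-transcribed, amplified, fluorescently labelled and resolved by capillary electrophoresis, and activity was fitted in both directions relative to DMSO.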

[7] = ATG_PBREM_CIS: Attagene CIS-FACTORIAL HepG2 Assay for human Phenobarbital-responsive Enhancer Module (PBREM) (AID 2282955); details: HepG2 PBREM cis-reporter, Attagene multiplexed transcription; actives raise or lower the signal
How it was run: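 Endogenous transcription factor activity was read from reporter transcripts in transiently transfected human HepG2 liver cells after 24 h dosing. RT-PCR products were fluorescently labelled, HpaI-cut and sized by capillary electrophoresis; activity fitted bidirectionally against DMSO baseline.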

[8] = molecular target: Hepatocyte nuclear factor 4-alpha (Homo sapiens) (UniProt P41235); experiment: ATG_HNF4a_TRANS: Attagene TRANS-FACTORIAL HepG2 Assay for human Hepatocyte Nuclear Factor 4 alpha (HNF4a) (AID 2282982; active means hit-call score of the fitted dose curve at least 0.9, where 1 is the maximum); details: HepG2 HNF4a transactivation reporter, mRNA readout
How it was run: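 In this trans-factorial format, a chimeric HNF4a-GAL4 fusion drives a GAL4-UAS reporter in transfected HepG2 liver cells. After 24 h treatment, reporter mRNA induction is measured by RT-PCR with capillary electrophoresis, relative to DMSO.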

[9] = molecular target: Nuclear respiratory factor 1 (Homo sapiens) (UniProt Q16656); experiment: ATG_NRF1_CIS: Attagene CIS-FACTORIAL HepG2 Assay for human Nuclear Respiratory Factor 1 (NRF1) Orphan Gene (AID 2282987); details: HepG2 NRF1 cis-element reporter, Attagene multiplex; actives raise or lower the signal
How it was run: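 Endogenous NRF1-driven reporter transcription in transfected HepG2 cells after 24 h treatment. Readout: RT-PCR products, 6-FAM labelled and resolved by capillary electrophoresis; changes fitted both directions relative to DMSO.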

[10] = molecular target: human Peroxisome Proliferator-activated Receptor alpha (PPARa), PPARA (gene 5465) (UniProt Q07869); experiment: ATG_PPARa_TRANS: Attagene TRANS-FACTORIAL HepG2 Assay for human Peroxisome Proliferator-activated Receptor alpha (PPARa) (AID 2283001; active means hit-call score of the fitted dose curve at least 0.9, where 1 is the maximum)
How it was run: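 Cells (HepG2) are transfected with multiple reporter transcription units, exposed to chemical for 24 h, then total RNA is reverse-transcribed and amplified. Labelled products are quantified by capillary electrophoresis; induction is referenced to DMSO.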

[11] = molecular target: human Retinoid X Receptor beta (RXRb), RXRB (gene 6257) (UniProt P28702); experiment: ATG_RXRb_TRANS: Attagene TRANS-FACTORIAL HepG2 Assay for human Retinoid X Receptor beta (RXRb) (AID 2283013; active means hit-call score of the fitted dose curve at least 0.9, where 1 is the maximum)
How it was run: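 Chimeric receptor-Gal4 activity was assessed in transiently transfected human HepG2 cells after 24 h exposure. Transcripts from GAL4-UAS reporters were quantified by fluorescent RT-PCR and capillary electrophoresis, with DMSO as negative control and baseline.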

[12] = molecular target: Cellular tumor antigen p53 (Homo sapiens) (UniProt P04637); experiment: TOX21_p53_BLA_p3_ratio: Tox21 HCT-116 p53 Agonism Beta-lactamase Assay, Ratio, Phase 3 (AID 2283596; active means hit-call score of the fitted dose curve at least 0.9, where 1 is the maximum)
How it was run: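 Cells were seeded at 4000/well, rested 5 h at 37C, then dosed with DMSO compound solutions (217-fold dilution) for 16 h. CCF4-AM substrate was loaded for 2 h at room temperature, and the 460/530 nm emission ratio was fitted for gain of signal versus DMSO.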

[13] = molecular target: Cellular tumor antigen p53 (Homo sapiens) (UniProt P04637); experiment: TOX21_p53_BLA_p5_ratio: Tox21 HCT-116 p53 Agonism Beta-lactamase Assay, Ratio, Phase 5 (AID 2283599; active means hit-call score of the fitted dose curve at least 0.9, where 1 is the maximum)
How it was run: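 HCT-116 cells carrying a p53-inducible beta-lactamase reporter were seeded at 4000 cells/well and dosed after 5 h with compound in DMSO (217-fold dilution). After 16 h at 37C, CCF4-AM substrate was added for 2 h, and the 460/530 nm emission ratio was scored as gain-of-signal versus DMSO.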

[14] = molecular target: Cellular tumor antigen p53 (Homo sapiens) (UniProt P04637); experiment: TOX21_p53_BLA_p4_ratio: Tox21 HCT-116 p53 Agonism Beta-lactamase Assay, Ratio, Phase 4 (AID 2283601; active means hit-call score of the fitted dose curve at least 0.9, where 1 is the maximum)
How it was run: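 HCT116 cells carrying an inducible beta-lactamase reporter were plated at 4000 cells/well, rested 5 h, then exposed to compounds in DMSO (217-fold dilution) for 16 h at 37C. CCF4-AM substrate was loaded 2 h at room temperature; 460/530 nm emission ratio scored gain-of-signal versus DMSO.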

[15] = ATG_RORE_CIS: Attagene CIS-FACTORIAL HepG2 Assay for human RAR-related Orphan Receptor Element (RORE) (AID 2282959); details: HepG2 Attagene cis-factorial RORE reporter, mRNA; actives raise or lower the signal
How it was run: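 RORE reporter transcripts reflecting endogenous factor activity were read after 24 h compound exposure of transfected HepG2 cells, using reverse transcription, PCR, fluorescent labelling and capillary electrophoresis sizing. Gain or loss fitted against DMSO.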

[16] = ATG_M_32_TRANS: Attagene TRANS-FACTORIAL HepG2 Assay for M32 Transcription Factor (Internal Marker) (AID 2282984; active means hit-call score of the fitted dose curve at least 0.9, where 1 is the maximum;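 further: transcript level of a background control reporter unit measured by RT-PCR and capillary electrophoresis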); details: HepG2 Attagene TRANS M32 internal marker reporter
How it was run: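 After 24 h dosing of transfected HepG2 cells, total RNA was reverse-transcribed, reporter sequences PCR-amplified, 6-FAM labelled by primer extension and HpaI-digested before capillary electrophoresis. Signal increase over DMSO was fitted.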

[17] = ATG_NF_kB_CIS: Attagene CIS-FACTORIAL HepG2 Assay for human Nuclear Factor Kappa B (NF-kB) (AID 2282991); details: HepG2 Attagene cis-factorial NF-kB reporter mRNA; actives raise or lower the signal
How it was run: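 Readout is reporter transcript level, gain or loss versus DMSO, measured 24 h post-dose via RT-PCR, fluorescent labelling and capillary electrophoresis. Human HepG2 liver cells carried transiently transfected CIS reporter constructs reflecting endogenous factors.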

[18] = molecular target: Retinoic acid receptor RXR-alpha (Homo sapiens) (UniProt P19793); experiment: ATG_RXRa_TRANS: Attagene TRANS-FACTORIAL HepG2 Assay for human Retinoid X Receptor alpha (RXRa) (AID 2283012; active means hit-call score of the fitted dose curve at least 0.9, where 1 is the maximum)
How it was run: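 Measures exogenous chimeric NR-GAL4 activity in transfected HepG2 liver cells after 24 h of dosing. Induced reporter mRNA was detected by RT-PCR with capillary electrophoresis, and gain of signal was analysed against DMSO.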

[19] = TOX21_p53_BLA_p2_viability: Viability Assessment in the Tox21 HCT-116 p53 Agonism Beta-lactamase Assay, Phase 2 (AID 2283591; active means hit-call score of the fitted dose curve at least 0.9, where 1 is the maximum;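 further: compound exposure lasted 16 h at 37 °C; actives lower the ATP signal meaning cytotoxicity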)
How it was run: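 HCT-116 p53-bla cells (4000/well) rested 5 h at 37C, then received compounds in DMSO (217-fold dilution) for 16 h at 37C, 5% CO2. After the CCF4 read, CellTiter-Glo was added; ATP luminescence was read after 30 min at room temperature.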

[20] = TOX21_p53_BLA_p5_viability: Viability Assessment in the Tox21 HCT-116 p53 Agonism Beta-lactamase Assay, Phase 5 (AID 2283600; active means hit-call score of the fitted dose curve at least 0.9, where 1 is the maximum)
How it was run: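 Viability is taken from cellular ATP content, measured by luciferase luminescence in the same wells after the beta-lactamase ratio read. Cells are seeded at 4000 per well and exposed to DMSO-dissolved compounds, diluted 217-fold, for 16 h.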

Measured: AC50

Sequence of human Peroxisome Proliferator-activated Receptor alpha (PPARa), PPARA (gene 5465) (Q07869 whole entry, looked up): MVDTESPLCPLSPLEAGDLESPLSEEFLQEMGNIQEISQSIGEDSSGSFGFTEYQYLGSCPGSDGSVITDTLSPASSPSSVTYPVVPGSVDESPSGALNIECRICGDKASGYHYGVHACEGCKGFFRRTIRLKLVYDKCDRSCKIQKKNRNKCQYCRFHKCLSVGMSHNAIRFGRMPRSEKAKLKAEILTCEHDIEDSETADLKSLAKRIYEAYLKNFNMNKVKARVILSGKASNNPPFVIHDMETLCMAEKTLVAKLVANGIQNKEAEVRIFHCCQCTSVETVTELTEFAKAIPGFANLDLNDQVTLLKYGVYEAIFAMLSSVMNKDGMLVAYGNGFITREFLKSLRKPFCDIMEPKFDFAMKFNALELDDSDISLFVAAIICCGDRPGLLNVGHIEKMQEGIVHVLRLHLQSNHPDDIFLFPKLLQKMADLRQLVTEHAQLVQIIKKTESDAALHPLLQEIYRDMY
Sequence of Hepatocyte nuclear factor 4-alpha (Homo sapiens) (P41235 whole entry, looked up, the tested form may be a part): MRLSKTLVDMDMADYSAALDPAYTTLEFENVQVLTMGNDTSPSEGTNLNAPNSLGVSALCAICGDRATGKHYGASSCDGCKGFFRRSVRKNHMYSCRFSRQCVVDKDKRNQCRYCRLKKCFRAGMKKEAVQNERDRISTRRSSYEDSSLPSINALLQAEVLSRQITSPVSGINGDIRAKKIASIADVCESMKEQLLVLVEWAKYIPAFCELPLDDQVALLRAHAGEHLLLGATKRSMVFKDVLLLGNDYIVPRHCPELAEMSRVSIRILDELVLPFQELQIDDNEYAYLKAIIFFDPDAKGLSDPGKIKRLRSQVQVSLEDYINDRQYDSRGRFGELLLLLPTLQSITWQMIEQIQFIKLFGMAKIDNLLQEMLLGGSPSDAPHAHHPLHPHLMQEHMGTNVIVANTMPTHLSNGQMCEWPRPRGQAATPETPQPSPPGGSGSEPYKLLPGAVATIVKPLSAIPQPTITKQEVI
Sequence of human Retinoid X Receptor beta (RXRb), RXRB (gene 6257) (P28702 whole entry, looked up, the tested form may be a part): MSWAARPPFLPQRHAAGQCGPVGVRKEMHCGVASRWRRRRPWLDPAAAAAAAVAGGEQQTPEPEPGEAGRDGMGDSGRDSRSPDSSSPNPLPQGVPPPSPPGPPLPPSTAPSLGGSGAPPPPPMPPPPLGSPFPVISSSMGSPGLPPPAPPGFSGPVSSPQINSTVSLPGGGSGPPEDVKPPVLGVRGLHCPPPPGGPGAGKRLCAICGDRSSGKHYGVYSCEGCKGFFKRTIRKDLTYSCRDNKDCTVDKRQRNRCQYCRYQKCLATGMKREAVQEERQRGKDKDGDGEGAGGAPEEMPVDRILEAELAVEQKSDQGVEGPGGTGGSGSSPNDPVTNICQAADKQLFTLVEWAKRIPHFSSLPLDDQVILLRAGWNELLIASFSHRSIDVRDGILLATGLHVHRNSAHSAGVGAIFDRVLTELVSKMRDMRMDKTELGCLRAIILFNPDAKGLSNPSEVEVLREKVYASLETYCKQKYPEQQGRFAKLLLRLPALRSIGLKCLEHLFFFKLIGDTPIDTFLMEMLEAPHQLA
Sequence of Hepatocyte nuclear factor 3-beta (Homo sapiens) (Q9Y261 whole entry, looked up): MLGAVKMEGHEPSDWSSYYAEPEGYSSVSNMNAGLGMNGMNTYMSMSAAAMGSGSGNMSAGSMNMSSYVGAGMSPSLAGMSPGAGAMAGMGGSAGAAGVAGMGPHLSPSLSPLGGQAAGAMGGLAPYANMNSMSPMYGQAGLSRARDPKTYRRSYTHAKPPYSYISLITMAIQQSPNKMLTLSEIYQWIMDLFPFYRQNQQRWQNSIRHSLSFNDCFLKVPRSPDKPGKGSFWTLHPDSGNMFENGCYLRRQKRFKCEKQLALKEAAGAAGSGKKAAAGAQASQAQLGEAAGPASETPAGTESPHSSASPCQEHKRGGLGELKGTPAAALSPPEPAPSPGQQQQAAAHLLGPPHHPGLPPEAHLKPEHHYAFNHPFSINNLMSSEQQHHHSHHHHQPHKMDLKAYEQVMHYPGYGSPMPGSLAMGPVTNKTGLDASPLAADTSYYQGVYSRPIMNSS
Sequence of Cellular tumor antigen p53 (Homo sapiens) (P04637 whole entry, looked up): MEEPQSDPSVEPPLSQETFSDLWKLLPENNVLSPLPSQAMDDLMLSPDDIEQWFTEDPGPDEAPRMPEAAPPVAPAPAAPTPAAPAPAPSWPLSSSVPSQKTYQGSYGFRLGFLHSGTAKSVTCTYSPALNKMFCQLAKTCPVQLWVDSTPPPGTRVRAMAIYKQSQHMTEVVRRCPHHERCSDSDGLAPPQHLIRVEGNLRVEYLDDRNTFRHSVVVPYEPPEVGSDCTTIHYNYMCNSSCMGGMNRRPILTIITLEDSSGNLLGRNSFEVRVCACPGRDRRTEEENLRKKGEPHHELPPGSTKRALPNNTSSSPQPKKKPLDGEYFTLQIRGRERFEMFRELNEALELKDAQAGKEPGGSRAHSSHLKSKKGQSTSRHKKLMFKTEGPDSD
Sequence of Retinoic acid receptor RXR-alpha (Homo sapiens) (P19793 whole entry, looked up, the tested form may be a part): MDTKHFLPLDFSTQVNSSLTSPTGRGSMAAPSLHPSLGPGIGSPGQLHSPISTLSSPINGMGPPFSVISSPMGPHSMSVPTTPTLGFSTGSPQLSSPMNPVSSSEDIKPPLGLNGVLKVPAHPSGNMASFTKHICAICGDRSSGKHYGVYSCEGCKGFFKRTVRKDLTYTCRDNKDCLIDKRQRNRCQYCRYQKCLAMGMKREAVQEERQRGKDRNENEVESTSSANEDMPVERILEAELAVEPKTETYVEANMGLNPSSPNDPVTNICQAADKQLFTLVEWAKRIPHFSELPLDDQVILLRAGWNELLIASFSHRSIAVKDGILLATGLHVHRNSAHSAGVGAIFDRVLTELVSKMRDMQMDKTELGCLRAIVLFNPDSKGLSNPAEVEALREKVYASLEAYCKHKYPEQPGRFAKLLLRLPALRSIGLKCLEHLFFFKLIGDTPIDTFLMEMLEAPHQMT
Sequence of Nuclear respiratory factor 1 (Homo sapiens) (Q16656 whole entry, looked up): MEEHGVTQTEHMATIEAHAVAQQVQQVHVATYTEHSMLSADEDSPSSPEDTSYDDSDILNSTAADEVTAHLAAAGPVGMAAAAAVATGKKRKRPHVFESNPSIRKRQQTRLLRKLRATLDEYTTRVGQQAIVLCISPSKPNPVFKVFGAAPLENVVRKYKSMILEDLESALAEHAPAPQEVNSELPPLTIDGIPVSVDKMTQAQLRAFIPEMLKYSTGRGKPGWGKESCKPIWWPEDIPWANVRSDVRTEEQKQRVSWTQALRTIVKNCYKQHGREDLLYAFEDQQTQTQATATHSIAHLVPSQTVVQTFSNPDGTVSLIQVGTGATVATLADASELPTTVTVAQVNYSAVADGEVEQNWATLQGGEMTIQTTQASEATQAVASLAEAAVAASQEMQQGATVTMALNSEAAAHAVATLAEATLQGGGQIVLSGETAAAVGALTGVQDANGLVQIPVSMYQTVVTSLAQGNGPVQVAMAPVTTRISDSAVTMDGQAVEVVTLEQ
Sequence of Retinoic acid receptor alpha (Homo sapiens) (P10276 whole entry, looked up): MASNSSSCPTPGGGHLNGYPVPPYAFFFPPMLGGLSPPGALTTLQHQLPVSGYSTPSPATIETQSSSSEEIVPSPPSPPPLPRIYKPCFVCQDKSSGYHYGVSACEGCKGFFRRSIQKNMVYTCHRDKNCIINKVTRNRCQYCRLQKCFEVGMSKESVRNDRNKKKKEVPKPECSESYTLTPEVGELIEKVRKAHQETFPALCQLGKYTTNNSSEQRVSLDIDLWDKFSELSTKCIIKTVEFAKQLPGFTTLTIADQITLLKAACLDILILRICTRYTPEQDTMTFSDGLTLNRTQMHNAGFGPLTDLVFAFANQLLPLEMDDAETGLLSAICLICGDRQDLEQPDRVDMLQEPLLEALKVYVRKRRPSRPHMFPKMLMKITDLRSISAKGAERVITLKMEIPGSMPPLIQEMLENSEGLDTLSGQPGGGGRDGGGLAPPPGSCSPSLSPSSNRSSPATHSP

C=CCOC(=O)C(=C)C
not listed: [15] | [16] | [17] | [18] | [19] | [20]
inactive: all other assays above

C/C=C(\C)C(=O)OCC/C=C\CC
not listed: [2] | [8] | [9] | [10] | [13]
inactive: all other assays above

NC(N)=Nc1nc(CSCCC(N)=NS(N)(=O)=O)cs1
not listed: [5] | [7] | [8] | [15] | [17] | [18]
inactive: all other assays above

Nc1nnc(-c2ccc([N+](=O)[O-])o2)o1
active: [14] 70.1 µM
not listed: [6] | [9] | [16] | [18]
inactive: all other assays above

Cc1cc(-n2nc3ccc(Cl)cc3n2)c(O)c(C(C)(C)C)c1
not listed: [10] | [11] | [14] | [16] | [17] | [19] | [20]
inactive: all other assays above

CCCCNC(N)=O
not listed: [8] | [16]
inactive: all other assays above

O=C(Oc1ccccc1)c1ccccc1
inactive: [1] | [2] | [3] | [6] | [7] | [8] | [9] | [17] | [11]

CCCCC(CC)COC(=O)CS (configuration not stated)
not listed: [2] | [7] | [8] | [9] | [13] | [15] | [20]
inactive: all other assays above

CC(=O)Nc1c(I)c(NC(C)=O)c(I)c(C(=O)O)c1I
inactive: [1] | [2] | [3] | [4] | [5] | [6] | [15] | [8] | [9]

CC(C)CC(=O)CC(C)CC(C)C (configuration not stated)
not listed: [6] | [8] | [9] | [10]
inactive: all other assays above
